{"source": "PubChem BioAssay AID2314", "about": "(National Center for Advancing Translational Sciences (NCATS), 2010)", "note": "The whole screen tested about 300,000 compounds, of which about 37,000 (12%) were called active. Cut-off read from the data, not from the text of the source: active = max response mostly above about 13% (no sharp cut-off); inactive = mostly below about 14%. The list comes from a sample in which actives are over-represented; it also holds similar structures and randomly drawn compounds.", "data": [{"assay": "Cycloheximide Counterscreen for Small Molecule Inhibitors of Shiga Toxin; note: read at 38.3 µM for the half of the compounds with a filed dose; 0% is about no effect", "settings": "cell reporter, cycloheximide protein synthesis inhibition counterscreen; hits give high values", "values": [{"smiles": "O=C(NNC(=O)c1ccco1)Nc1ccccc1", "max response": "12.6% (inactive)"}, {"smiles": "Clc1ccc(C2[C@H]3CN(CC4CCCCC4)[C@H](c4ccccc4)C34CC2(c2cccnc2)C4)cn1", "note": "(stereo partly drawn)", "max response": "-6.35% (inactive)"}, {"smiles": "COc1ccc(CNS(=O)(=O)c2ccc(NC(=O)N3CCCCC3)cc2)cc1", "max response": "2.3% (inactive)"}, {"smiles": "CC(C)=CCc1c(O)c(CC=C(C)C)c2occ(-c3ccc(O)cc3)c(=O)c2c1O", "max response": "10.9% (active)"}, {"smiles": "C[C@H](NC(=O)c1nc[nH]c1C(=O)NCC(=O)OC(C)(C)C)C(=O)OCc1ccccc1", "max response": "-0.808% (inactive)"}, {"smiles": "CC1(C)CC(=O)C/C(=N\\NC(=O)c2cccs2)C1", "max response": "1.56% (inactive)"}, {"smiles": "Cc1ccc(NC(=O)CSc2cccc3cccnc23)c(C)c1", "max response": "21% (inactive)"}, {"smiles": "Cc1ccc(C(=O)NC(C)c2ccccc2)cc1Br", "note": "(stereo not drawn)", "max response": "12.6% (inactive)"}, {"smiles": "CCOc1nc(-c2ccc(OC)cc2)ccc1-c1noc(-c2cc(OC)c(OC)c(OC)c2)n1", "max response": "8.08% (inactive)"}, {"smiles": "COc1ccc(-c2cc(C(=O)n3cnc4ccccc43)c3ccccc3n2)cc1", "max response": "16.1% (inactive)"}, {"smiles": "COc1ccccc1NC(=O)CSc1nc2sc3c(c2c(=O)n1-c1ccccc1)CCN(C)C3", "max response": "33.2% (active)"}, {"smiles": "O=C(CCn1c(=S)[nH]c2cc3c(cc2c1=O)OCO3)NCc1ccc(Cl)cc1", "max response": "12.5% (inactive)"}, {"smiles": "O=C(CCN1C(=O)c2ccccc2C1=O)NCCN1CCOCC1", "max response": "-0.442% (inactive)"}, {"smiles": "CCOc1ccc(N2CC(C(=O)NCc3ccccn3)CC2=O)cc1", "note": "(stereo not drawn)", "max response": "-11.6% (inactive)"}, {"smiles": "CC(=O)c1cc(CN2CCC(n3nccc3NC(=O)c3ccccc3Cl)CC2)cs1", "max response": "-1.43% (inactive)"}, {"smiles": "COc1ccc(N(CC(=O)Nc2cc(OC)cc(OC)c2)S(=O)(=O)c2c(C)n[nH]c2C)cc1", "max response": "-1.21% (inactive)"}, {"smiles": "COc1cc(C)cc(CN2CCC(Cc3ccccc3)CC2)c1O", "max response": "-8.91% (inactive)"}, {"smiles": "CCS(=O)(=O)C1=NSC2=NC(=O)/C(=C\\c3ccc(OS(=O)(=O)c4ccccc4)cc3)C(=N)N21", "max response": "23.1% (active)"}, {"smiles": "Cc1c(C(=O)Nc2ccccc2)sc2nc3n(c(=O)c12)CCCCC3", "max response": "36.1% (active)"}, {"smiles": "O=C(Cn1c(=O)sc2ccccc21)Nc1ccc2c(c1)OCCO2", "max response": "-0.826% (inactive)"}, {"smiles": "CC(=O)c1cccc(NC(=O)C2CCCN(S(=O)(=O)c3cccc4nonc34)C2)c1", "note": "(stereo not drawn)", "max response": "-1.65% (inactive)"}, {"smiles": "CCOc1ccc(N/C=C/C(=O)c2cc(OC)c(OC)c(OC)c2)cc1", "max response": "3.1% (inactive)"}, {"smiles": "O=C(Nc1ccc(F)cc1)c1ccc(S(=O)(=O)NCc2cccnc2)cc1", "max response": "13% (inactive)"}, {"smiles": "O=C(NCc1cccc(CNC(=O)Nc2cccc(O)c2)c1)Nc1cccc(O)c1", "max response": "-1.08% (inactive)"}, {"smiles": "COCCCNC(=S)NNC(=O)C(O)(c1ccccc1)c1ccccc1", "max response": "-2.66% (inactive)"}, {"smiles": "Cc1ccc2oc(=O)c3cnn(CC(=O)N4CCCCCC4)c3c2c1", "max response": "-10.3% (inactive)"}, {"smiles": "CCCNC(=O)c1cnc(-c2ccccc2)nc1-c1ccccc1", "max response": "-6.13% (inactive)"}, {"smiles": "CC(=O)Nc1ccc(C(=O)N(C2=NC(C)CS2)c2ccc(Cl)cc2)cc1", "note": "(stereo not drawn)", "max response": "28.7% (active)"}]}]}
